Test [1] in a line: anti-His antibody binders, primary screen, artefact control for SMM control protein annotation, biochemical, small-molecule microarray, 635 nm fluorescence (AID 1128).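 Note: score merges feature fluorescence with signal-to-noise for each printed compound spot.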 As to conditions: anti-His Alexa647 antibody binding, higher = more signal.
Test [2] has as its system Human papillomavirus type 1a E7 protein (residues 1-88). The test is described as follows: HPV1a E7 small-molecule binders, primary screen, biochemical, small-molecule microarray, residues 1-88, 635 nm (AID 1129). As to conditions: small-molecule microarray binding, fluorescence 635 nm; higher = more signal.
For test [3], the target named is Focal adhesion kinase 1 (Homo sapiens) (UniProt Q05397). In words: small-molecule microarray binders of FAK, primary screen, biochemical, 635/667 nm fluorescence, BSA, DTT (AID 1130).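 Note: composite of spot emission at 667 nm and signal to noise over triplicate slides.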 The settings on record: PTK2 binding, 635 nm fluorescence, higher = more signal.
Sequence of Focal adhesion kinase 1 (Homo sapiens) (Q05397 whole entry, looked up): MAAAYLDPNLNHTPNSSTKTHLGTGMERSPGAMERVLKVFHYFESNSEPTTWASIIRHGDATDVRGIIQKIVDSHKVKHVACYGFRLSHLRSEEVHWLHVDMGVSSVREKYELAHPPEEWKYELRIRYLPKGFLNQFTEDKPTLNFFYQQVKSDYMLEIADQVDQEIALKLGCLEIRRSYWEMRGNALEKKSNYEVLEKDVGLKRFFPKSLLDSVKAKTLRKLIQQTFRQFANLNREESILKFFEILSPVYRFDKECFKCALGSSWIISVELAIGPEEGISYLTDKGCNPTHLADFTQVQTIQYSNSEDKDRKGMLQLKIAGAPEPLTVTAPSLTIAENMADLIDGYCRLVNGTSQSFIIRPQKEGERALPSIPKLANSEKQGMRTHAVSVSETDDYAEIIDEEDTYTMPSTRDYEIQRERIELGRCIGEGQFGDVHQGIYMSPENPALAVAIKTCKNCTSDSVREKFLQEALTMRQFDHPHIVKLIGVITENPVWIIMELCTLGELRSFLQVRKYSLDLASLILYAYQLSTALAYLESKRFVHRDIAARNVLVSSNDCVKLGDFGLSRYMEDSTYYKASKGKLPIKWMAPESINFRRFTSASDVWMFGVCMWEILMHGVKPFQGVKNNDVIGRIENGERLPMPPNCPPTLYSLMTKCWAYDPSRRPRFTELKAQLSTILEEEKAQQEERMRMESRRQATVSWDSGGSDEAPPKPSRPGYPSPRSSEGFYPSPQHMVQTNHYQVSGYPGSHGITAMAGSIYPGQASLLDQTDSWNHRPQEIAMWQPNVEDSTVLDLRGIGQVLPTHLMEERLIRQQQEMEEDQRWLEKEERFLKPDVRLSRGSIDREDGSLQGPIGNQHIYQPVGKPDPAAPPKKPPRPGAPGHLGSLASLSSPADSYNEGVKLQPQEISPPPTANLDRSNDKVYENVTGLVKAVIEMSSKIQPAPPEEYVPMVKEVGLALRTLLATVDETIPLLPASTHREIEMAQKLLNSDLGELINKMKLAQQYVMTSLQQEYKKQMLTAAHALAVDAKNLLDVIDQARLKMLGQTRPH
Test [4] relates to Fibrinogen (Alexa647-labelled). In words: fibrinogen binders on compound microarrays, profiling panel, artefact control for SMM control-protein annotation, biochemical, small-molecule microarray, 635/667 nm fluorescence (AID 1131).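 Note: z-score merges 667 nm fluorescence with per-spot signal-to-noise over triplicate slides.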 The settings on record: fibrinogen-A647 binding fluorescence, higher = more signal.
Test [5] concerns the target Follistatin (Homo sapiens) (UniProt P19883). In words: follistatin binders on small-molecule microarrays, primary screen, biochemical, small-molecule microarray, 635/667 nm fluorescence (AID 1132). The settings on record: FST binding, 635 nm fluorescence, higher = more signal.
For test [6], the target named is Fibroblast growth factor 2 (Homo sapiens) (UniProt P09038). The test is described as follows: FGF2 binders on small-molecule microarrays, primary screen, biochemical, small-molecule microarray, 635/667 nm fluorescence (AID 1133). The settings on record: small-molecule microarray binding, FGF2, fluorescence 635/667; higher = more signal.
Sequence of Fibroblast growth factor 2 (Homo sapiens) (P09038 whole entry, looked up): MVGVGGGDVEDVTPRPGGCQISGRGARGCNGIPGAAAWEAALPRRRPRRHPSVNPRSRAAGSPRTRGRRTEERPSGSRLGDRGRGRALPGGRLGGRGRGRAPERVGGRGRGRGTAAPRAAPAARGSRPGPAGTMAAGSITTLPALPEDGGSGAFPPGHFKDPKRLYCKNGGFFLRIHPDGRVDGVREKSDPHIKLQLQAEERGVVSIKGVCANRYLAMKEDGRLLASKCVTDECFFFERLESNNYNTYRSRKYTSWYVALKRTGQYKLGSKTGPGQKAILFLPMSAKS
Test [7] in a line: mitochondrial membrane potential change in A549 cells, profiling panel, cell-based, JC-1 fluorescence, basal, 24 h, 100 nL (AID 1138).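 Note: A549 lung adenocarcinoma cells under basal conditions with no added stimulus; test concentration not given here.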 As to conditions: higher = more signal.
The test system of the next test is Lefty1. The test is described as follows: Lefty1 binders on small-molecule microarrays, primary screen, biochemical, small-molecule microarray, 635/667 nm fluorescence (AID 1139). As to conditions: small-molecule microarray binding, fluorescence 635/667; higher = more signal.
Test [8] concerns wheat germ agglutinin (Triticum aestivum), Alexa647-labelled. The test is described as follows: wheat germ agglutinin binders on compound microarrays, profiling panel, artefact control for SMM control-protein annotation, biochemical, small-molecule microarray, 635/667 nm fluorescence (AID 1140).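 Note: score merges 667 nm feature emission with signal to noise over triplicate slides.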 As to conditions: WGA-A647 binding, 635 nm fluorescence, higher = more signal.
Test [9] deals with Luciferin 4-monooxygenase (Photinus pyralis) (UniProt P08659). In words: firefly luciferase enzyme inhibitors, primary screen, biochemical, luminescence, purified enzyme, 2006 set (AID 1141).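 Note: cell-free assay with purified firefly luciferase at 100 ng per well in PBS; test concentration not given here.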 As to conditions: SteadyGlo luminescence, 30 min, higher = more signal, called active from +8 up or from −8 down.
Sequence of Luciferin 4-monooxygenase (Photinus pyralis) (P08659 whole entry, looked up): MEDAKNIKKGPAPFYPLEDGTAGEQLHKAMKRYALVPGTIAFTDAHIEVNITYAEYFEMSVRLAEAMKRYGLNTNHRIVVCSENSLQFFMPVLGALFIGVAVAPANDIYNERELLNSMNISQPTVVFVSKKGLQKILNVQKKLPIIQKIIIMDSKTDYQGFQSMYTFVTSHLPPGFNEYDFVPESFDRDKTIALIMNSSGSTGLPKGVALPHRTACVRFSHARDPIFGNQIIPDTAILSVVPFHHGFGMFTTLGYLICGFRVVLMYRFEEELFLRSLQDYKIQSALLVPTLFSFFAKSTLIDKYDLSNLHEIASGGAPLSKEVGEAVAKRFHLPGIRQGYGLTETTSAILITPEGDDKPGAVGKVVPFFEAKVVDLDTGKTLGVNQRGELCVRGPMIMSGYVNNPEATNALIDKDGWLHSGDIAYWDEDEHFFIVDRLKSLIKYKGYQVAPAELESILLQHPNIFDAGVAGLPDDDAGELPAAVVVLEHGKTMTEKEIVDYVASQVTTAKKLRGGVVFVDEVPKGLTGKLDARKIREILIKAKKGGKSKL
Test [10] relates to Wnt5a (protein binding on small-molecule microarray). The test is described as follows: Wnt5a binders on small-molecule microarray, primary screen, biophysical, 635/667 nm fluorescence (AID 1142).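 Note: fluorescence read at 667 nm with signal to noise per printed feature.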 As to conditions: 635 nm fluorescence, higher = more signal.
Test [11] is described as follows: cell viability in Huh7 cells, primary screen, cytotoxicity control for HCV replication inhibitor project, CellTiter-Glo luminescence, basal, 48 h (AID 1143).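 Note: Huh7 hepatoma cells carrying a hepatitis C replication reporter with no stimulus; test concentration not given here.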 As to conditions: Huh7 HCV replicon, higher = more signal, called active from +8 up or from −8 down.
Test [12] is described as follows: P. aeruginosa biofilm formation inhibitors, primary screen, PAO1 strain, BacTiter-Glo luminescence, LB-PBS (AID 1144). As to conditions: 12 h, higher = more signal.
The nature of test [13]: CREB reporter modulators without forskolin, primary screen, cell-based, PC12, CRE-LacZ reporter, unstimulated (AID 1145). The settings on record: no forskolin, luminescence, 4.5 h, higher = more signal, called active from +8 up or from −8 down.
Test [14] is described as follows: CREB reporter modulators under forskolin, primary screen, cell-based, PC12, CRE-LacZ reporter, forskolin-stimulated (AID 1146).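 Note: PC12 cells with 6xCRE LacZ reporter stimulated by forskolin 10 µM; beta-galactosidase reporter signal reflecting CREB driven transcription.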 The settings on record: luminescence, 4.5 h, higher = more signal, called active from +8 up or from −8 down.
Test [15] concerns the target Streptavidin (Streptomyces avidinii) (UniProt P22629). The test is described as follows: streptavidin binders on small-molecule microarray, primary screen, artefact control for SMM compound annotation, biophysical, 635/667 nm fluorescence (AID 1147).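 Note: signal reflects streptavidin binding to arrayed compounds as a control protein.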 The settings on record: streptavidin binding, higher = more signal.
A short description of test [16]: small-molecule binders of probe aInhba, primary screen, biochemical, small-molecule microarray, 635/667 nm fluorescence (AID 1148).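 Note: score merges 667nm spot fluorescence with signal-to-noise for antibody binding to printed compounds.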 The settings on record: higher = more signal.
Test [17] has as its target Torsin-1A (Homo sapiens) (UniProt O14656). In words: torsin A binders from cell lysate, primary screen, small-molecule microarray, wild-type, 635/667 nm (AID 1149). The settings on record: COS7 hTOR1A-WT lysate, 635 nm fluorescence, higher = more signal.
For test [18] the target is unchanged. In words: small-molecule binders of mutant TOR1A in lysate, primary screen, cell lysate, small-molecule microarray, COS7 lysate, 635/667 nm fluorescence (AID 1150).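 Note: score pools 667 nm emission and signal to noise measuring lysate protein binding.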 As to conditions: COS7 hTOR1A mutant lysate, 635 nm fluorescence, higher = more signal.
Test [19] has as its system Sonic hedgehog protein (Shh). The test is described as follows: small-molecule binders of Shh protein, primary screen, biochemical, small-molecule microarray, 635/667 nm fluorescence (AID 1151).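 Note: Shh protein binding to compounds spotted on small-molecule microarray slides; score combines spot fluorescence intensity with signal-to-noise across triplicate slides.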 The settings on record: small-molecule microarray binding, 635 nm fluorescence; higher = more signal.

Calls of active or inactive are those of the source. Unless noted, the rule behind the calls is not given here.

Sequence of Follistatin (Homo sapiens) (P19883 whole entry, looked up): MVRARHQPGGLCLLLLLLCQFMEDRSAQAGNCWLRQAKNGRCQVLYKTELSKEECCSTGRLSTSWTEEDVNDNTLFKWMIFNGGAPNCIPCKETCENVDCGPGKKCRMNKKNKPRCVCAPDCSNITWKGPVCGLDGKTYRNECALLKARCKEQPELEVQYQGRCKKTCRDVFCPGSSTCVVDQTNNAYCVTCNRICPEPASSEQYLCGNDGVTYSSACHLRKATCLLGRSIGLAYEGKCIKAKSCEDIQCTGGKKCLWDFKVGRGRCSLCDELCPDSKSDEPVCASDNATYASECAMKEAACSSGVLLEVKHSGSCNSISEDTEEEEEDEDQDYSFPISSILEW
Sequence of Torsin-1A (Homo sapiens) (O14656 whole entry, looked up): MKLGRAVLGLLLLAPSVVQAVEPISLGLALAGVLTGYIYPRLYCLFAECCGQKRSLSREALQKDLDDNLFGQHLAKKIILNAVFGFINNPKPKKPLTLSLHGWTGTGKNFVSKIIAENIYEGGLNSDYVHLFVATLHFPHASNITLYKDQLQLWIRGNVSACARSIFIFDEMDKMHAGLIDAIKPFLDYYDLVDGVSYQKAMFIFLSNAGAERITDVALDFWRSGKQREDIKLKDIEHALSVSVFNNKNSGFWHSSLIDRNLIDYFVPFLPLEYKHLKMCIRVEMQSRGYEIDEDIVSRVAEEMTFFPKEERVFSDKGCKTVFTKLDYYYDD
Sequence of Streptavidin (Streptomyces avidinii) (P22629 whole entry, looked up): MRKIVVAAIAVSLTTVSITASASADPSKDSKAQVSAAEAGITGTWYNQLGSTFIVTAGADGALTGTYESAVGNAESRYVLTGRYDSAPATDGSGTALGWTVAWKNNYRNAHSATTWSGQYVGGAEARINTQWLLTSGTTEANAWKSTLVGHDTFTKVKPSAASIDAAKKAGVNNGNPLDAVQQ

Regarding `COCCOC(=O)N1C(=O)[C@@]2(c3cc(C#CCNC(N)=O)ccc31)[C@H](C(N)=O)[C@H]1C(=O)O[C@H](c3ccccc3)[C@H](c3ccccc3)N1[C@@H]2c1ccc(OCCO)cc1`, the composite z-score in [1] is -0.224; in [2] it was 1.03; in [3], 0.199; in test [4], 0.609; in [5], 1.48; in test [6] it was 1.26. In addition, the composite z-score in the test on Lefty1 came to 1.46; in [8], 0.121; in test [10], 0.601; in test [15], 0.668; in [16], 0.0219; in the test with Torsin-1A (Homo sapiens) [17] it was 0.532. The values for the composite z-score (with Torsin-1A (Homo sapiens) [18]; in [19]) were 1.26 and 1.63, respectively. The z-score was -2.25 in [7]; -1.8 (inactive) in test [9]; 0.166 (inactive) in test [11]; 0.404 (inactive) in test [12]; 0.631 (inactive) in test [13]; -0.0727 (inactive) in test [14].

With `CCCc1cc2c(n1Cc1ccc(OC)cc1)C(C)C1CN(C(=O)c3ccccc3)C(C)(C(=O)OC)C21` (stereo not given), the composite z-score was 2.74 in test [1]; 1.24 in [2]; 1.56 in test [3]; 1.01 in test [4]; 0.0092 in test [5]; -1.19 in test [6]. The composite z-score in the test with Lefty1 was -0.515; in [8] it was 1.47; in [10] it was 0.562; in test [15] it was 1.95; in [16] it was 0.297; with Torsin-1A (Homo sapiens) [17], 0.0326. The composite z-score with Torsin-1A (Homo sapiens) [18] came out at 0.773; in test [19] it was 0.0704. The z-score in test [7] is 0.788; in test [9], 0.062 (inactive); in test [11] it was -3.08 (inactive); in test [12], 0.393 (inactive); in test [13] it was 0.207 (inactive); in test [14], 1.52 (inactive).

Turning to `CCCC[C@H]1OB(O)C[C@H]2C1=C(COc1ccccc1)Cn1c(=O)n(-c3ccccc3)c(=O)n12`, the composite z-score is 0.458 in test [1]; 0.711 in test [2]; -0.0229 in [3]; 0.333 in [4]; 1.1 in [5]; 0.302 in [6]. The composite z-score was 0.976 with Lefty1; 0.09 in test [8]; 0.0561 in test [10]; 0.0395 in test [15]; -0.104 in test [16]; 0.418 with Torsin-1A (Homo sapiens) [17]. For the same compound, the composite z-score in the test with Torsin-1A (Homo sapiens) [18] was determined as 0.5; in [19], 1.64. Further, the z-score was -0.0843 in test [7]; -0.25 (inactive) in test [9]; -0.363 (inactive) in [11]; -0.127 (inactive) in test [12]; -0.141 (inactive) in test [13]; 0.402 (inactive) in [14].

In the case of `COCCOC(=O)N1C(=O)[C@@]2(c3cc(C#CCCO)ccc31)[C@H](c1ccc(OCCO)cc1)N1[C@H](c3ccccc3)[C@H](c3ccccc3)OC(=O)[C@H]1[C@@H]2C(=O)N1CCc2cc(OC)c(OC)cc2C1`, the composite z-score is 1.2 in test [1]; 1.19 in test [2]; 0.81 in test [3]; 0.249 in [4]; 1.22 in test [5]; 1.11 in [6]. Also, the composite z-score in the test on Lefty1 amounted to 1.08; in [8], 0.0877; in test [10] it was 0.359; in [15], 0.402; in test [16], 0.153; in the test with Torsin-1A (Homo sapiens) [17], 0.637. Further, the composite z-score in the test with Torsin-1A (Homo sapiens) [18] amounted to 0.748; in [19], 1.37. The z-score was -0.633 in test [7]; -0.856 (inactive) in test [9]; -0.415 (inactive) in [11]; -0.66 (inactive) in test [12]; -0.231 (inactive) in test [13]; -0.196 (inactive) in [14].

These data come from PubChem BioAssay.
